Experimental data as given in the supplement of paper PMC10338343.
± gives the standard deviation.

What was measured:
[1] = test system: MILI (PIWIL2) piRISC loaded with L1MC piRNA (26 nt); assay: pre-steady-state target cleavage rate (min^-1); guide: L1MC piRNA 5'p-UAACUAAAUACUAUGCAAGCUGUAGG; higher = faster piRNA-guided slicing of the target;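 further: 1 nM active piRISC with 0.1 nM target library at 33 °C single turnover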
How it was run: (§1)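 In this Cleave-'n-Seq assay, uncleaved targets were sequenced and normalised to depth and to weakly complementary targets. They came from a transcribed, DNA-blocked target RNA library […] mixed with 1 nM active affinity-purified piRISC carrying one synthetic guide, with or without 500 nM GTSF1 partner protein, in HEPES–potassium acetate buffer at 33 °C for 0–8 or 0–960 min. After three trials were pooled and k3 was capped at 0.0001 min^-1, the pre-steady-state cleavage rate was obtained from a burst-and-steady-state fit.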

[2] = test system: EfPiwi piRISC loaded with L1MC piRNA (26 nt); assay: pre-steady-state target cleavage rate (min^-1); auxiliary factor: 500 nM Ephydatia muelleri Gtsf1; guide: L1MC piRNA 5'p-UAACUAAAUACUAUGCAAGCUGUAGG; MIWI and MILI are mouse PIWI proteins and EfPiwi is from a freshwater sponge; tags in brackets are library labels; higher = faster piRNA-guided slicing of the target
How it was run: as §1

[3] = auxiliary factor: 500 nM mouse GTSF1
[4] = auxiliary factor: none (no GTSF1)

Row | Sequence | pre-steady-state target cleavage rate [1, 3] | pre-steady-state target cleavage rate [2] | pre-steady-state target cleavage rate [1, 4]
1 | UCCUGCUACAGCUUGCAAAGUAUUUAGAAA | 0.159 ± 0.033 | 0.00352 ± 0.002 | –
2 | UCCUGGAUGAGCUUGCCAUAGUAUUUAGUUA | 0.0808 ± 0.016 | 0.0035 ± 0.0026 | –
3 | UCCUCCUACAGCUUGGAUACUAUUUAGUUA | 0.0539 ± 0.0095 | 0.0118 ± 0.0031 | –
4 | UCCUCCUACAGCUUGCAUAGUUAUUAGUAA | 0.031 ± 0.011 | 0.00524 ± 0.0028 | –
5 | UCCUGGAUGAGCUUGCUUAGUAUUAAGUUA | 0.128 ± 0.021 | 0.00314 ± 0.0031 | –
6 | UCCUGCUUCAGCUUGCAUAGUAUUUUCAAA | 0.0882 ± 0.022 | 0.00362 ± 0.0023 | –
7 | UCCUGGAUGUGCUUGCAUAGUAAUUAGAUA | 0.00915 ± 0.0044 | 0.00395 ± 0.0024 | –
8 | UCCUGGAACAGCUUGCAUAGUAAUUAGAUA | 0.0936 ± 0.022 | 0.00318 ± 0.0015 | –
9 | UCCUGGUACAGCUUGCAUAGUAUUUAGAAA | 0.162 ± 0.03 | 0.00435 ± 0.0017 | –
10 | UCCUGGAACAGCUAGCAUACUAUUUAGUUA | 0.0692 ± 0.011 | 0.0045 ± 0.0019 | –
11 | UCCUCGAACAGCUUGCAUAGUAUUUACAAA | 0.0992 ± 0.021 | 0.00433 ± 0.0025 | –
12 | UCCUGGAACAGCUUGCAUAGUAUUCUAGUUA | 0.145 ± 0.032 | 0.00277 ± 0.0018 | –
13 | UCCUGCUACAGCUUGCAUAGUAUAUAGUAA | 0.0474 ± 0.018 | 0.00354 ± 0.0018 | –
14 | UCCUGCUACAGCUUGCAUAGUUUUUAGAAA | 0.0163 ± 0.0061 | 0.00343 ± 0.0019 | –
15 | UCCUGGAUCAGCUUGCAUAGUAUUAAGAAA | 0.0751 ± 0.02 | 0.00459 ± 0.0022 | –
16 | UCCUCCAACAGCUUGCAUAGUAUUUACAAA | 0.113 ± 0.022 | 0.00355 ± 0.0024 | –
17 | UCCUGGAUCAGCUUGCUUAGUAUUUAGAAA | 0.0821 ± 0.019 | 0.00269 ± 0.0022 | –

Row | Sequence | pre-steady-state target cleavage rate [1, 3] | pre-steady-state target cleavage rate [2] | pre-steady-state target cleavage rate [1, 4]
18 | UCCUGGAACAGCUUGCUUAGUAUUUAGAUA | 0.176 ± 0.017 | 0.00448 ± 0.0027 | –
19 | UCCUCCUACAGCUUGCAUAGUAUUUACAAA | 0.197 ± 0.04 | 0.00422 ± 0.003 | –
20 | UCCUGGAACAGCUAGCAUAGUAUUUUGUUA | 0.154 ± 0.029 | 0.00465 ± 0.003 | –
21 | UCCUGGAACUCCUUGCAUAGUAUUUAGAAA | 0.162 ± 0.029 | 0.00313 ± 0.0019 | –
22 | UCCUGGAUCAGCUUGCAUAGUAUUUAAUUA | 0.0429 ± 0.0097 | 0.00916 ± 0.0034 | –
23 | UCCUGCUACAGCUUGCAUAGUAUUUUGUAA | 0.107 ± 0.032 | 0.00356 ± 0.0022 | –
24 | UCCUCCUACAGCUUCCAUAGUAUUUACUUA | 0.0137 ± 0.0064 | 0.00277 ± 0.0024 | –
25 | UCCUGGAACUGCUUGCAUAGUAUUUUGUUA | 0.101 ± 0.017 | 0.00426 ± 0.0026 | –
26 | UCCUGCUACAGCUUGCAUAGUAUUUAGAUUA | 0.135 ± 0.023 | 0.00658 ± 0.0023 | –
27 | UCCUGCUACACCUUGCAUAGUAUUUUGUUA | 0.1 ± 0.032 | 0.00317 ± 0.0023 | –
28 | UCCUCCUACAGCUUGCAUAGUAUUUAGUGA | 0.186 ± 0.034 | 0.00553 ± 0.0017 | –
29 | UCCUGGAUGUCGAACGAUAGUGAUUUAGUUA | – | < 0.0001 | < 0.0001
30 | UCCUCCUACAGCUUGCAUAGGUAUUUAGUUA | – | 0.0036 ± 0.0026 | 0.00373 ± 0.0024
31 | UCCUGCUACAGCUUGCUUAGAAUUUAGUUA | 0.0543 ± 0.011 | 0.00357 ± 0.0018 | –
32 | UCCUCGAACAGCUUGCAUAGUAUUUAGAAA | 0.137 ± 0.019 | 0.00534 ± 0.0018 | –
33 | UCCUGCUUGUGCUUGCAUAGUAUUUAGAAA | 0.0115 ± 0.0056 | 0.00373 ± 0.0022 | –
